One test deals with T1, FEV (Homo sapiens, UniProt Q99581 1-238).
T1 sequence: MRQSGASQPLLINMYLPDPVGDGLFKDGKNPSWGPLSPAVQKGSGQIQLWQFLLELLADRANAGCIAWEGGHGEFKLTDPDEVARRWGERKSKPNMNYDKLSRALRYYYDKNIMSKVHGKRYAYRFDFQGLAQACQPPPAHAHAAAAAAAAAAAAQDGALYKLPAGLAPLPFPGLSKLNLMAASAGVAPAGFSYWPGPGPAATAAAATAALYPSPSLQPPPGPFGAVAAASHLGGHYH
Briefly: DAPPL (digital affinity profiling via proximity ligation, sequencing); 10 mM Tris-HCl pH 7.5, 50 mM NaCl, 1 mM DTT, 4% glycerol, room temperature, 30 min; GST-TFs on glutathione beads, 16-mer random dsDNA library, 0.1% formaldehyde crosslink after washing; high values mean tight binding. The note with it: protein: recombinant; tags: N-terminal GST; dsDNA, one strand shown. The essentials:
(§1)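 Human transcription factors carrying a GST fusion were produced in yeast, bound to glutathione beads, tagged with DNA barcodes and pooled together with a tag-only sample. Each pool was held with 200 nmole of a random double-stranded 16-mer DNA library in Tris/NaCl/DTT/glycerol buffer for 30 min at room temperature, then washed, crosslinked in 0.1% formaldehyde, proximity-ligated with BsaI/T4 ligase (1 h, 37 °C), PCR-amplified and sequenced on an Illumina NextSeq500. Binding signal is the read frequency of each hexamer for a given factor divided by its frequency in the tag-only sample.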
Sequence of ETV5 (P41161 whole entry): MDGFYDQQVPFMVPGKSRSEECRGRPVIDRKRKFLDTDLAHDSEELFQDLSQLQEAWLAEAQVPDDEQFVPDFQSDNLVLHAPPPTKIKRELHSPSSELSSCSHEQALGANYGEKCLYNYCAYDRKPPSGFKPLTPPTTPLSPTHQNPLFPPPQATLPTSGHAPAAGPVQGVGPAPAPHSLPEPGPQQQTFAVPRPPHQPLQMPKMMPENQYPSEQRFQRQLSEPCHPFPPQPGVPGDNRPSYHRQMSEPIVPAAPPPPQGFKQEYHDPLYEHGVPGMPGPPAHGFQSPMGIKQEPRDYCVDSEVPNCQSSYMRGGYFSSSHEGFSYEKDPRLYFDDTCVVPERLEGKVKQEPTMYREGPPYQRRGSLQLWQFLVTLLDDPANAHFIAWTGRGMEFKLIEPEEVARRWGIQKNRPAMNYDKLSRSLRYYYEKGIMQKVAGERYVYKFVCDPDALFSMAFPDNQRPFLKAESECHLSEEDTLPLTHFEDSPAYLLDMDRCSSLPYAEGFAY
Consider GCTCTA, for which the binding signal was 1.15 fold enrichment (6-mer frequency, TF over GST control).
Regarding TCCGGT, the binding signal is 6.6 fold enrichment (6-mer frequency, TF over GST control).
On to ATTTTG, for which the binding signal was 1.15 fold enrichment (6-mer frequency, TF over GST control).
For CCCCTC, the binding signal was 1.41 fold enrichment (6-mer frequency, TF over GST control).
With ATGTTA, the binding signal is 1.13 fold enrichment (6-mer frequency, TF over GST control).
On the same count and under the same terms, then TTGGTG, with 1.22 fold enrichment (6-mer frequency, TF over GST control); and TCCTCC, with 1.55 fold enrichment (6-mer frequency, TF over GST control); and TTTCGA, with 1.48 fold enrichment (6-mer frequency, TF over GST control).
For CAAAAA, the binding signal is 1.2 fold enrichment (6-mer frequency, TF over GST control).
Same read-out and setting: then TGCTTC, with 2.29 fold enrichment (6-mer frequency, TF over GST control).
For TCACTC, the binding signal was 1.23 fold enrichment (6-mer frequency, TF over GST control).
Consider ATACAA, for which the binding signal was 1.09 fold enrichment (6-mer frequency, TF over GST control).
In the case of TTTTGG, the binding signal is 1.38 fold enrichment (6-mer frequency, TF over GST control).
In the case of TAACTG, the binding signal is 1.28 fold enrichment (6-mer frequency, TF over GST control).
With CAATCT, the binding signal was 1.2 fold enrichment (6-mer frequency, TF over GST control).
For ATTATT, the binding signal was 1.15 fold enrichment (6-mer frequency, TF over GST control).
In the case of AGTGCT, the binding signal is 1.4 fold enrichment (6-mer frequency, TF over GST control).
With TGGATG, the binding signal was 1.35 fold enrichment (6-mer frequency, TF over GST control).
Turning to TAATCT, the binding signal is 1.3 fold enrichment (6-mer frequency, TF over GST control).
For TGCTCC, the binding signal was 1.38 fold enrichment (6-mer frequency, TF over GST control).
Regarding CTGGTT, the binding signal was 1.19 fold enrichment (6-mer frequency, TF over GST control).
Regarding AATTAC, the binding signal was 1.25 fold enrichment (6-mer frequency, TF over GST control).
For TTAAGG, the binding signal is 1.16 fold enrichment (6-mer frequency, TF over GST control).
Same read-out and setting: then ACTACG, with 1.34 fold enrichment (6-mer frequency, TF over GST control); and CTATGC, with 1.36 fold enrichment (6-mer frequency, TF over GST control); and TCATCC, with 1.4 fold enrichment (6-mer frequency, TF over GST control).
Take GTATCT: the binding signal is 1.14 fold enrichment (6-mer frequency, TF over GST control).
For TCATTT, the binding signal was 1.38 fold enrichment (6-mer frequency, TF over GST control).
On to CTCTCT, for which the binding signal was 1.67 fold enrichment (6-mer frequency, TF over GST control).
As to AAGTTA, the binding signal is 1.15 fold enrichment (6-mer frequency, TF over GST control).
As to ATCACC, the binding signal is 1.09 fold enrichment (6-mer frequency, TF over GST control).
As to ATCCTT, the binding signal was 1.64 fold enrichment (6-mer frequency, TF over GST control).
As to GGTATT, the binding signal was 1.1 fold enrichment (6-mer frequency, TF over GST control).
As for CATATA, the binding signal was 1.08 fold enrichment (6-mer frequency, TF over GST control).
With TACCTC, the binding signal is 1.22 fold enrichment (6-mer frequency, TF over GST control).
As for ACGAAT, the binding signal is 1.17 fold enrichment (6-mer frequency, TF over GST control).
As for AATTGC, the binding signal is 1.39 fold enrichment (6-mer frequency, TF over GST control).
In the case of TTAAAG, the binding signal was 1.17 fold enrichment (6-mer frequency, TF over GST control).
Same read-out and setting: then CTATTC, with 1.28 fold enrichment (6-mer frequency, TF over GST control).
On the same count and under the same terms, the value for TTTTGT was 1.33 fold enrichment (6-mer frequency, TF over GST control).

The target in another test is ETV5 (Homo sapiens, UniProt P41161 1-510). The test is described as above. To be noted: protein: recombinant; tags: N-terminal GST; dsDNA, one strand shown. The essentials:
as §1
Turning to GCTCTA, the binding signal was 1.21 fold enrichment (6-mer frequency, TF over GST control).
Regarding TCCGGT, the binding signal is 3.98 fold enrichment (6-mer frequency, TF over GST control).
In the case of ATTTTG, the binding signal is 1.28 fold enrichment (6-mer frequency, TF over GST control).
Same read-out and setting: the value for CCCCTC was 1.37 fold enrichment (6-mer frequency, TF over GST control).
Regarding ATGTTA, the binding signal is 1.25 fold enrichment (6-mer frequency, TF over GST control).
As to TTGGTG, the binding signal is 1.32 fold enrichment (6-mer frequency, TF over GST control).
Turning to TCCTCC, the binding signal is 1.59 fold enrichment (6-mer frequency, TF over GST control).
For the sequence TTTCGA, the binding signal is 1.54 fold enrichment (6-mer frequency, TF over GST control).
On the same count and under the same terms, the value for CAAAAA was 1.15 fold enrichment (6-mer frequency, TF over GST control); that for TGCTTC was 2.1 fold enrichment (6-mer frequency, TF over GST control).
With TCACTC, the binding signal is 1.19 fold enrichment (6-mer frequency, TF over GST control).
As to ATACAA, the binding signal was 1.15 fold enrichment (6-mer frequency, TF over GST control).
TTTTGG: the binding signal was 1.55 fold enrichment (6-mer frequency, TF over GST control).
In the case of TAACTG, the binding signal was 1.22 fold enrichment (6-mer frequency, TF over GST control).
Take CAATCT: the binding signal is 1.21 fold enrichment (6-mer frequency, TF over GST control).
Consider ATTATT, for which the binding signal was 1.17 fold enrichment (6-mer frequency, TF over GST control).
AGTGCT: the binding signal is 1.4 fold enrichment (6-mer frequency, TF over GST control).
Same read-out and setting: the value for TGGATG was 1.42 fold enrichment (6-mer frequency, TF over GST control); that for TAATCT was 1.44 fold enrichment (6-mer frequency, TF over GST control); that for TGCTCC was 1.42 fold enrichment (6-mer frequency, TF over GST control).
For the sequence CTGGTT, the binding signal was 1.36 fold enrichment (6-mer frequency, TF over GST control).
With AATTAC, the binding signal was 1.28 fold enrichment (6-mer frequency, TF over GST control).
For the sequence TTAAGG, the binding signal is 1.11 fold enrichment (6-mer frequency, TF over GST control).
Turning to ACTACG, the binding signal was 1.27 fold enrichment (6-mer frequency, TF over GST control).
As to CTATGC, the binding signal was 1.38 fold enrichment (6-mer frequency, TF over GST control).
For TCATCC, the binding signal was 1.35 fold enrichment (6-mer frequency, TF over GST control).
For GTATCT, the binding signal is 1.11 fold enrichment (6-mer frequency, TF over GST control).
For TCATTT, the binding signal is 1.4 fold enrichment (6-mer frequency, TF over GST control).
CTCTCT: the binding signal was 1.57 fold enrichment (6-mer frequency, TF over GST control).
Consider AAGTTA, for which the binding signal was 1.26 fold enrichment (6-mer frequency, TF over GST control).
As for ATCACC, the binding signal was 1.11 fold enrichment (6-mer frequency, TF over GST control).
As to ATCCTT, the binding signal is 1.67 fold enrichment (6-mer frequency, TF over GST control).
As for GGTATT, the binding signal is 1.16 fold enrichment (6-mer frequency, TF over GST control).
In the case of CATATA, the binding signal is 1.09 fold enrichment (6-mer frequency, TF over GST control).
TACCTC: the binding signal was 1.14 fold enrichment (6-mer frequency, TF over GST control).
Still for that read-out and setting: then ACGAAT, with 1.14 fold enrichment (6-mer frequency, TF over GST control); and AATTGC, with 1.43 fold enrichment (6-mer frequency, TF over GST control); and TTAAAG, with 1.15 fold enrichment (6-mer frequency, TF over GST control).
Same read-out and setting: the value for CTATTC was 1.35 fold enrichment (6-mer frequency, TF over GST control); that for TTTTGT was 1.31 fold enrichment (6-mer frequency, TF over GST control).

The target in the next test is HSF1 (Homo sapiens, UniProt Q00613 1-529). Described as above. The note with it: protein: recombinant; tags: N-terminal GST; chain copies: 3; dsDNA, one strand shown. The essentials: as §1
Sequence of HSF1 (Q00613 whole entry): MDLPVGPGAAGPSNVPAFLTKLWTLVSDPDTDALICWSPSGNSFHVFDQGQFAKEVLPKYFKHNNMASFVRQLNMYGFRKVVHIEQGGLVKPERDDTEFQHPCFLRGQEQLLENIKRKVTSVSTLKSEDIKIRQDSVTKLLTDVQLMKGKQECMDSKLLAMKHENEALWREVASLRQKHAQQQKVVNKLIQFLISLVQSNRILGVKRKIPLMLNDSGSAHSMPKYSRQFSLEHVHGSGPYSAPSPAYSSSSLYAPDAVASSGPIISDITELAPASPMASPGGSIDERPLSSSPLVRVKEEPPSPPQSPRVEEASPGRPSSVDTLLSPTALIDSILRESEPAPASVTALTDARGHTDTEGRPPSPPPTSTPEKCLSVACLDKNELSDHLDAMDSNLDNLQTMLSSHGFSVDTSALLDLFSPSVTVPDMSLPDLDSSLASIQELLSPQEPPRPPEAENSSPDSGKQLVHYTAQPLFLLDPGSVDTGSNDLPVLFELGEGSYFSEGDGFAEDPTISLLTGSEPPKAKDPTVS
With GCTCTA, the binding signal is 1.34 fold enrichment (6-mer frequency, TF over GST control).
TCCGGT: the binding signal was 1.09 fold enrichment (6-mer frequency, TF over GST control).
Turning to ATTTTG, the binding signal is 1.28 fold enrichment (6-mer frequency, TF over GST control).
Consider CCCCTC, for which the binding signal is 1.13 fold enrichment (6-mer frequency, TF over GST control).
On to ATGTTA, for which the binding signal is 1.12 fold enrichment (6-mer frequency, TF over GST control).
TTGGTG: the binding signal is 1.18 fold enrichment (6-mer frequency, TF over GST control).
On the same count and under the same terms, the value for TCCTCC was 1.27 fold enrichment (6-mer frequency, TF over GST control); that for TTTCGA was 2.5 fold enrichment (6-mer frequency, TF over GST control); that for CAAAAA was 1.08 fold enrichment (6-mer frequency, TF over GST control).
With TGCTTC, the binding signal is 1.49 fold enrichment (6-mer frequency, TF over GST control).
As to TCACTC, the binding signal was 1.11 fold enrichment (6-mer frequency, TF over GST control).
With ATACAA, the binding signal is 1.03 fold enrichment (6-mer frequency, TF over GST control).
For TTTTGG, the binding signal is 1.44 fold enrichment (6-mer frequency, TF over GST control).
The same measure, in the same setting: the value for TAACTG was 1.25 fold enrichment (6-mer frequency, TF over GST control).
With CAATCT, the binding signal was 1.48 fold enrichment (6-mer frequency, TF over GST control).
For ATTATT, the binding signal is 1.8 fold enrichment (6-mer frequency, TF over GST control).
Still for that read-out and setting: then AGTGCT, with 1.15 fold enrichment (6-mer frequency, TF over GST control); and TGGATG, with 1.52 fold enrichment (6-mer frequency, TF over GST control).
As to TAATCT, the binding signal is 3.55 fold enrichment (6-mer frequency, TF over GST control).
Same read-out and setting: then TGCTCC, with 1.27 fold enrichment (6-mer frequency, TF over GST control).

Values taken from article PMC7862700, “An all-to-all approach to the identification of sequence-specific readers for epigenetic DNA modifications on cytosine”.
